Shown are actives, neighbours in structure and some others; about 14% of the full set was active somewhere.
LmPK inh: blocks Leishmania mexicana pyruvate kinase activity. Q27686. purified LmPK, Kinase-Glo ATP luminescence, 1 h. Potency, µM (highest dose often 57.5 µM), without a hit: top-dose activity change, negative = inhibition, hits mostly inhibitors. actives 0.37% (n = 290,000). AID 1721; also: potency is read from the fitted curve at half-maximal effect; % is scaled to controls: 0 for no effect and ±100 for the full control effect
Target sequence (Q27686 whole entry, looked up): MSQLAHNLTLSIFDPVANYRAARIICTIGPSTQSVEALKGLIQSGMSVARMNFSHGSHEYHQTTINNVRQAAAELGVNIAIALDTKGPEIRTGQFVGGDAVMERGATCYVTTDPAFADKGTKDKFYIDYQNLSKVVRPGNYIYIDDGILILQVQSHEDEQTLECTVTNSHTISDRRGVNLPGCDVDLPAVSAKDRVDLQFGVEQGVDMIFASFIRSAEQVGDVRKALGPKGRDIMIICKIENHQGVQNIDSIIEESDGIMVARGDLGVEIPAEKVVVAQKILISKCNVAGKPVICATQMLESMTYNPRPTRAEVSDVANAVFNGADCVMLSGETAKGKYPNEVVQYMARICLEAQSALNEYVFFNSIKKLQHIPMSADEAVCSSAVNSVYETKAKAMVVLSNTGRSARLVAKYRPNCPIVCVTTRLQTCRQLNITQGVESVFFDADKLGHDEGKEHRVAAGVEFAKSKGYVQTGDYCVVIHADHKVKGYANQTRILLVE
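ATP generated from ADP (0.1 mM) and PEP (0.5 mM) by 0.1 nM LmPK over 1 h at room temperature (pH 7.2 imidazole buffer) was detected by coupled luciferase luminescence. Values were normalized to uninhibited and no-enzyme wells.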
Cycloheximide cs: affects cycloheximide protein synthesis inhibition readout, counter-screen | cell reporter, cycloheximide protein synthesis inhibition counterscreen | max response, % | actives 12% (n = 300,000) | AID 2314; in the data active = max response mostly above about 13%, no sharp cut-off; inactive = mostly below about 14%; also: read at 38.3 µM for the half of the compounds with a filed dose; 0% is about no effect
Shiga toxin inh: inhibitors of Shiga toxin in Vero cells; Vero cells, Shiga toxin protein synthesis inhibition reporter; inhibition, % at 38.7 µM; actives 9.2% (n = 290,000); AID 2315; in the data active = inhibition mostly above about 28%, no sharp cut-off; inactive = mostly below about 43%; also: 0% is about no effect
Giardia FBPA inh: blocks Giardia fructose-bisphosphate aldolase activity. A8B2U2. purified Giardia FBPA. Potency, µM (top dose mostly 59.6 µM), for inactives: at the top dose activity, negative = inhibition, hits mostly inhibitors. actives 0.71% (n = 290,000); also: potency is read from the fitted curve at half-maximal effect; % is scaled to controls: 0 for no effect and ±100 for the full control effect; nearly all actives have a fitted effect of over 55% in size
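40 nM FBPA preincubated 10 min at RT with compound (up to 57.5 uM final), then substrate plus GAPDH/TPI/NAD/arsenate coupling and diaphorase/resazurin added. Fluorescence read after 20 min at RT, 525/598 nm.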
NS1 function inh: inhibitors of influenza NS1 protein function; actives 0.4% (n = 270,000); AID 2326; Potency, µM (titrated, usually from 46.1 µM), inactives show at the highest dose activity, positive = more growth; calls by dose curve; also: potency is read from the fitted curve at half-maximal effect; actives are rising curves; nearly all actives have a fitted effect of over 50% in size
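In this qHTS, NS1 from influenza A is expressed in budding yeast, where it slows growth. Cells are switched from glucose to 2% galactose medium (pH 6.0, -URA), treated with compound, and growth recovery is read at OD600.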
* hit, by the source's call; u = inconclusive; x = no result given; [ ] = dose if it differs, or a comment. Unless noted, calls follow the shape of the dose curve; as a rule, active = well fitted curve in the direction sought with a large enough effect; inconclusive = small, poorly fitted or top-dose-only effect, or another doubt; inactive = no such curve, though single readings can be large; an effect the other way counts as inactive or inconclusive.

SMILES	LmPK inh	Cycloheximide cs	Shiga toxin inh	Giardia FBPA inh	NS1 function inh
Cc1cc(C)nc(N/N=C2/CCSc3ccc(F)cc32)n1	0%	10	6	-27%	-64%
O=C(NC1CCC1)C1CCC(=O)N(Cc2cccc(F)c2)C1 (stereo unspecified)	-3%	18	-6	x	3%
CC(C)S(=O)(=O)c1csc(C(=O)NN)c1Cl	2%	-2	10	u	1%
COc1ccc(/C(C)=N/NC(=O)CNC(=O)c2ccco2)cc1	2%	-2	-3	-7%	-6%
O=C(COc1ccc(Cl)cc1)Nc1cc(NC(=O)COc2ccc(Cl)cc2)cc(C(=O)O)c1	-4%	1	2	12%	9%
COC(=O)[C@@]1(Cc2ccc(OC)cc2)[C@H]2c3cc(C(=O)N4CCCC4)n(Cc4cc(F)cc5c4OCOC5)c3C[C@H]2CN1C(=O)c1ccccc1	x	x	x	-5%	x
COc1nc(-c2ccccc2)nnc1-c1ccccc1	-5%	41*	85*	0%	-37%
CC12CN3CCN(CC(C3)/C1=N/NC(=O)Nc1ccccc1)C2	-10%	25*	37	3%	5%
Cn1c(CC(=O)Nc2ccccc2)nnc1SCC(=O)Nc1ccc(N2CCOCC2)cc1	3%	39*	29	1%	-18%
CCCCOc1ccc(-c2csc(N)n2)cc1[N+](=O)[O-]	0%	86*	127*	1%	-56%
CSc1ccc(/C=N/Nc2nc(C)cc(=O)[nH]2)cc1	-13%	11	29	-6%	-3%
COc1ccccc1OCC(=O)Nc1nc(C)c(C)s1	-2%	27*	91*	-14%	-17%
COc1ccccc1OCCn1c(CO)nc2ccccc21	-4%	7	-4	3%	-1%
Cc1cccc(-n2cnc3sc(C)c(C)c3c2=O)c1	-6%	5	20	4%	-8%
CCn1c(NC(=S)Nc2ccccc2)nc2ccccc21	0%	29*	53*	7%	-16%
Cc1ccc(CCNC(=O)C2CCN(S(=O)(=O)N3CCOCC3)CC2)cc1	0%	-2	12	x	-7%
O/C(=C\c1nc2ccccc2[nH]1)c1cccs1	-14%	28*	87*	u	-68%
Cc1ccc(C(=O)Nc2ccc(C(=O)N/N=C/c3ccc(C)o3)cc2)cc1	-6%	9	32	4%	0%
CN(C)Cc1ccccc1-c1cncnc1NC1CC1	x	x	x	0%	x
COc1ccc(NC(=O)CSc2nnc(CC(=O)Nc3ccc(F)cc3)n2C)cc1	10%	-3	3	5%	1%
CCCn1c(=O)[nH]c2nc(-c3ccc(S(=O)(=O)O)cc3)[nH]c2c1=O	x	-6	-2	-3%	x
Cn1c(SCc2ccccc2Cl)nc2c1c(=O)[nH]c(=O)n2C	4%	-2	-20	-7%	-5%
Cc1cccc(C(=O)Nc2ccccc2SCC(=O)Nc2ccc(C)c(Cl)c2)c1	0%	22*	17	2%	-1%
CC(C)(C)c1cc(-c2n[nH]c(=S)n2-c2ccc(Cl)cc2)n[nH]1	13µM*	-1	10	8%	-2%
c1ccc(-c2nc(C3CCCCC3)no2)cc1	-15%	28*	45*	1%	u
SMILES	LmPK inh	Cycloheximide cs	Shiga toxin inh	Giardia FBPA inh	NS1 function inh
COc1cc(C(C#N)N2N=C(c3ccccc3)CC2c2ccccc2)ccc1O (stereo unspecified)	2%	30*	87*	-5%	-4%
CC/C(Cc1ccccc1)=N\NC(=O)c1cc([N+](=O)[O-])cc([N+](=O)[O-])c1	3%	2	-4	-9%	4%
O=C(NC(=S)Nc1ccc(Br)cc1)C1CCC1	0%	47*	102*	x	-3%
CCCNC(=O)OC[C@H]1O[C@@H](CCO/N=C2/[C@H]3O[C@@H]3[C@@H](O)[C@H]3[C@H]2CCn2c(=O)n(-c4ccccc4)c(=O)n23)C=C[C@@H]1Oc1ccc(OC)cc1	x	x	x	1%[12.9 µM]	x
CCS(=O)(=O)n1nc(-c2ccc(OC)cc2)nc1N	2%	23*	23	-1%	-2%
C/C(CC(=O)Nc1ccc(N(C)C)cc1)=N\NC(=O)c1ccncc1	6%	17	28	-10%	-10%
Cc1ccc(OCc2cc(C(=O)Nc3ccccc3)oc2C)cc1	-3%	51*	85*	-8%	-64%
COc1ccc(NC(=O)c2c(Cl)nc3ccccn23)cc1	-5%	32*	74*	-8%	-17%
CN(C)c1ccc(/C=C2\SC(N3CCCCC3)=NC2=O)cc1	-2%	41*	x	-2%	-9%
Cc1cc2c(s1)c1cnn(Cc3ccccc3F)c(=O)c1n2Cc1ccccc1F	x	15	7	x	x
CCOC(=O)c1ccc(CSc2nnc(-c3ccncc3)n2N)cc1	2%	41*	77	-2%	1%
COc1ccc(-n2c(C)c(C)c3c(NCCCN(C)C)ncnc32)cc1	2%	-4	-14	14%	0%
